In ChEMBL document CHEMBL1157539, “Thousands of chemical starting points for antimalarial lead identification” (Nature, 2010):

What was measured:
Format in all cases: functional
Plasmodium falciparum [1] = assay: GSK_TCMDC: Inhibition of Plasmodium falciparum 3D7 in whole red blood cells, using parasite LDH activity as an index of growth. Test compounds present at 2uM
Plasmodium falciparum [2] = assay: GSK_TCMDC: Inhibition of Plasmodium falciparum Dd2 in whole red blood cells, using parasite LDH activity as an index of growth. Test compounds present at 2uM
HepG2 = assay: GSK_TCMDC: Percent inhibition of human HepG2 cell line. Test compounds present at 10uM.

| Compound | Inhibition (Plasmodium falciparum [1]) [%] | Inhibition (Plasmodium falciparum [2]) [%] | Inhibition (HepG2) [%] |
| --- | --- | --- | --- |
| CS(=O)(=O)c1cccc(-c2cnc(N)c3cc(-c4ccc5c(c4)OCO5)ccc23)c1.O=CO | 91 | 23 | 37 |
| O=C(NCc1ccc(F)cc1)c1cc(Br)cc(N2CCN(c3ccncc3)CC2)c1.O=C(O)C(F)(F)F | 80 | 59 | 36 |
| O=C(COc1ccc(Cl)c(Cl)c1)NCCCCCN1CCCN(C(=O)Nc2cc(Cl)cc(Cl)c2)CC1.O=C(O)C(F)(F)F | 89 | 1 | 44 |
| CNC(=O)c1ccccc1Nc1nc(Nc2cccnc2)ncc1C.Cl | 93 | 90 | 17 |
| COC(=O)[C@@H](NC(=O)[C@H](Cc1ccc(OC)c(OC)c1)Nc1ccc(C#N)c2ccccc12)c1ccc(O)cc1.O=C(O)C(F)(F)F | 100 | 100 | 6 |
| Cc1nc(-c2ccccc2)nc(N2CCN(C(=O)c3ccco3)CC2)c1Cc1ccccc1F | 95 | 86 | 7 |
| c1ccc(CN2CCC(NCc3ccc(-c4cncc5ccccc45)cc3)CC2)cc1 | 98 | 19 | 21 |
| C[C@@H](CC1CCCCC1)NCc1cccc(NS(=O)(=O)c2ccc(O)c(-c3ccno3)c2)c1.Cl | 88 | 4 | 0 |
| CN1CCN(CCCN(Cc2ccc(-c3ccc(CNCc4ccc5c(c4)OCO5)cc3)cc2)C(=O)Nc2ccccc2)CC1.O=C(O)C(F)(F)F | 94 | 77 | 36 |
| CC(C)(C)C1CCC(C(=O)c2ccc3ccccc3c2O)CC1 (configuration not stated) | 83 | 63 | 0 |
| COc1ccccc1CNc1ccnc(N2CC(Oc3ccc(F)cc3)C2)n1 | 97 | 95 | 2 |
| COc1ccc(NC(=O)/C=C/c2ccc(-c3ccc(-c4noc(C)n4)cc3)cc2)cc1OCCN(C)C.O=C(O)C(=O)O | 81 | 31 | 14 |
| COc1ccc(CCNCCCCCCNCCc2ccc(Cl)cc2)c(Cl)c1OC.Cl | 100 | 4 | 88 |
| Cc1cnc(NCC2CCCCC2)nc1N[C@@H](CO)C(=O)Nc1ccccc1.O=C(O)C(F)(F)F | 83 | 56 | 0 |
| O=C(C=Cc1ccc(Cl)c(Cl)c1)NCCCCCN1CCC(c2n[nH]c3ccccc23)CC1 | 99 | 29 | 32 |
| N#Cc1ccccc1Sc1ccccc1C(=O)Nc1ccc2ccccc2n1 | 92 | 85 | 0 |
| CCOC(=O)c1cn(CC)c2cc(OCc3ccccc3)ccc2c1=O | 97 | 96 | 2 |
| COc1ccc(C(=O)N2CCC(C(=O)NC(C)c3ccc(-n4ccnc4)cc3)CC2)c2ccccc12 (configuration not stated) | 83 | 79 | 12 |
| CN(Cc1ccccc1)C1CCCN(c2cc(NC(=O)c3cccs3)ccn2)C1.O=C(O)C(F)(F)F (configuration not stated) | 88 | 90 | 2 |
| CCc1cc(CNC2CCN(CCc3c(F)cnc4ccc(OC)nc34)CC2)cc2c1OCCO2.Cl | 100 | 94 | 46 |
| COc1ccc(C(C(=O)NC2CCN(C[C@H](O)c3ccnc4ccc(OC)cc34)CC2)N2CCN(c3ccc(F)cc3)CC2)cc1 (some centres not stated) | 97 | 86 | 16 |
| COC(=O)c1cccc(CNCc2ccc(-c3ccc(-c4nc5ccccc5[nH]4)s3)cc2)c1.O=C(O)C(F)(F)F | 100 | 79 | 20 |
| COc1ccc(-n2nc(C)cc2C(=O)NCc2ccc(-c3c(C)noc3C)cc2)cc1 | 100 | 92 | 3 |
| CCCCNC(=O)[C@H](CC1CCCCC1)NC(=O)c1ccc(O)c(-c2cccc(C(F)(F)F)c2)c1 | 98 | 86 | 0 |
